Only some compounds are listed: those with a hit (about 21% of all), similar ones and a draw of the others.
Pf growth 48h: Primary qHTS for delayed death inhibitors of the malarial parasite plastid, 48 hour incubation; P. falciparum luciferase growth in erythrocytes, 48 h; Potency, µM (highest dose often 28.7 µM), hits mostly inhibitors; 310,000 tested, 5.9% active; active means well fitted inhibition curve with a large enough effect; inconclusive means small, poorly fitted or top-dose-only effect, or another doubt; inactive means no such curve, though single readings can be large or run the other way
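Luminescence readout; reporter = integrated firefly luciferase in P. falciparum. RBC culture at 2% hematocrit, 0.1% parasitemia final, 37 C/5% CO2; decreased signal taken as growth inhibition.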
Pf growth 96h: Primary qHTS for delayed death inhibitors of the malarial parasite plastid, 96 hour incubation; Potency, µM (titrated, usually from 28.7 µM), actives largely listed as inhibitors; P. falciparum luciferase reporter growth, 96 h; 320,000 tested, 6.9% active; active means well fitted inhibition curve with a large enough effect; inconclusive means small, poorly fitted or top-dose-only effect, or another doubt; inactive means no such curve, though single readings can be large or run the other way
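Cell-based qHTS: luciferase-tagged P. falciparum in erythrocytes (2% hematocrit, 0.05% parasitemia final) incubated with compounds for 96 hours, 37 C, 5% CO2; luciferase detection reagent then added and luminescence measured.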
Shiga inhibitor: A qHTS for Small Molecule Inhibitors of Shiga Toxin | 290,000 tested, 9.2% active | Vero cells, Shiga toxin protein synthesis inhibition reporter | inhibition, % at 38.7 µM; in the data active means inhibition mostly above about 28%, no sharp cut-off; inactive means mostly below about 43%
SARS PLP yeast: qHTS of Yeast-based Assay for SARS-CoV PLP | S. cerevisiae expressing SARS-CoV PLpro, growth rescue | Potency, µM (top dose mostly 32.9 µM), most hits filed as activators | 330,000 tested, 0.19% active; further: nearly all actives have a fitted effect of over 55% in size
NS1 function inh: qHTS Assay for Inhibitors of Influenza NS1 Protein Function. AID 2326, 2010. 270,000 tested, 0.4% active. Potency, µM (titrated, usually from 46.1 µM); further: actives are rising curves; nearly all actives have a fitted effect of over 50% in size
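S. cerevisiae expressing influenza A NS1, grown in glucose, washed, then diluted 1:100 into pH 6.0 -URA galactose medium with 23 nl compound. Growth recovery read as OD600; NS1-free strain serves as control.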
CHX counter: Cycloheximide Counterscreen for Small Molecule Inhibitors of Shiga Toxin. cell reporter, cycloheximide protein synthesis inhibition counterscreen. max response, %. 300,000 tested, 12% active. AID 2314, 2010; in the data active means max response mostly above about 13%, no sharp cut-off; inactive means mostly below about 14%; further: read at 38.3 µM for the half of the compounds with a filed dose
Numbers stand for hits; . = inactive; ? = inconclusive; / = not tested or not shown; ! = not active in a repeat; [ ] = another dose, or the depositor's remark. Unless noted, the call rests on the fitted dose curve.

SMILES	Pf growth 48h	Pf growth 96h	Shiga inhibitor	SARS PLP yeast	NS1 function inh	CHX counter
COc1cc(O)cc2occ(-c3ccc(O)cc3)c(=O)c12	.	?	.	.	.	13.1
CCOc1ccc(NC(=O)CN(c2ccc(OC)cc2)S(=O)(=O)c2cccs2)cc1	.	.	/	.	/	/
O/N=C/c1ccc2ccccc2n1	.	.	106	.	.	50
CCn1cc(CNC(=O)C2CCC(=O)N(C3CCCCCC3)C2)cn1 (stereo not drawn)	.	.	.	.	.	.
COc1ccccc1OCC(=O)O	.	.	.	.	.	.
Cc1ccc(SCC(=O)OCC(=O)N(CC(C)C)C2CCS(=O)(=O)C2)cc1C (stereo not drawn)	.	.	/	.	/	/
O=C(Nc1ccc(CN2CCCCC2)cc1)c1cccc(Br)c1	?	?	42	.	.	21
Nc1c(-c2cccc(Cl)c2)cnn1-c1cccc(C(F)(F)F)c1	.	.	58	.	.	31
CCN(CC(=O)NCCN1CCOCC1)S(=O)(=O)c1ccc(F)cc1	.	.	.	.	.	.
O=C(NNc1cccc(Cl)c1)c1cccnc1Oc1ccccc1	.	.	.	.	.	.
CCC(=O)Nc1ccc(C(=O)Nc2ccc3c(c2)OCO3)cc1	.	?	.	.	.	.
COc1ccc(/C(O)=C2/C(=O)C(=O)N(CCCN(C)C)C2c2ccc(C)o2)cc1Cl (stereo not drawn)	.	.	.	.	.	.
CCC(=O)N1CCc2cc(-c3csc(NC(=O)c4ccco4)n3)ccc21	?	.	.	.	.	27.8
O=C(CSc1nnc(-c2cccs2)n1-c1ccccc1)N1CCc2ccccc21	/	/	/	/	.	/
COc1ccc(C2=CC(=O)C=CC2=O)cc1	9.3µM	10µM	.	.	.	9.3
CCOC(=O)Nc1nc2ccccc2s1	.	/	66	.	.	31
O=C(CN(Cc1cccs1)C(=O)CSc1nnc(COc2ccccc2)o1)NC1CCCCC1	13.1µM	.	.	.	.	.
Cc1cccc(OCC(=O)O/N=C(\N)Cc2cccs2)c1	.	.	.	.	.	.
O=S(=O)(NCc1cn2ccccc2n1)c1cccs1	.	.	53.2	.	.	29.2
CC1=C/C(=C\c2ccc3c(c2)OCO3)C(=O)S1	?	.	.	.	.	.
Cc1cccc(C)c1NC(=O)CN(C)C(=O)C1CC1C (stereo not drawn)	.	.	/	.	/	/
CC1(O)c2ccccc2C(=O)N1CCc1ccccc1F (stereo not drawn)	.	.	66.0	.	.	42.6
Nc1c(Cl)nc(-c2ccccc2)nc1Cl	.	.	.	.	/	13.8
Cc1cccc(NC(=O)/C=C/c2cccs2)n1	.	.	40	.	.	33
CCOC(=O)c1ccc2c(c1)nc(SCC(=O)N1CCCCC1)n2CC	.	11.7µM	.	.	.	.
SMILES	Pf growth 48h	Pf growth 96h	Shiga inhibitor	SARS PLP yeast	NS1 function inh	CHX counter
Cc1ccc(Nc2cc(C(=O)NCCCN3CCOCC3)c3ccccc3n2)cc1C	.	.	40	.	.	38
Cc1cccc(Nc2nnc(SCC(=O)Nc3ccc(C(=O)O)cc3)s2)c1	.	.	.	.	/	.
Cc1n[nH]c(C)c1CCCCOc1ccccc1F	.	2.08µM	.	.	.	.
CC1CC(C)CN(C(=O)C2CCC(CNS(=O)(=O)c3ccccc3)CC2)C1 (stereo not drawn)	.	?	.	.	.	.
COc1ccccc1NC(=S)NC(=O)c1c(-c2ccccc2Cl)noc1C	?	.	.	.	?	.
COc1cccc(CNc2ccc(S(=O)(=O)N3CCCC3)cn2)c1	/	/	/	.	/	/
CNC(=O)/C(C#N)=C/c1cccc(Oc2ccccc2)c1	.	.	64.0	.	.	42.0
CCN1CCN(C(=O)CCCn2c(C)c3cnn(-c4ccccc4)c(=O)c3c2C)CC1	/	2.62µM	.	.	.	.
CC(=O)Nc1ccc2sccc2c1	?	?	.	.	/	.
COc1ccc(Cl)cc1S(=O)(=O)N1CCN(C(=O)c2cc(OC)c(OC)c(OC)c2)CC1	?	11.7µM	.	.	.	.
COc1ccccc1-c1nnc(SCC(=O)N2CCCC2)o1	.	.	39.6	.	.	.
CC1(C)Cc2c(cnn2-c2cccc(F)c2)C(NC(=O)Cn2cccn2)C1 (stereo not drawn)	.	.	.	.	.	19.4
COc1ccc(C(=O)NC(=S)Nc2nc(C)c(C(=O)N(C)C)s2)cc1	.	/	.	.	.	.
O=C(COc1cccc(F)c1)N[C@@H](Cc1ccccc1)c1nc2ccccc2[nH]1	.	.	.	?	.	.
CC(Sc1nc2c(c(=O)[nH]1)CCCC2)C(=O)Nc1ccccc1C#N (stereo not drawn)	.	.	.	.	.	.
CC(C)(C)c1ccc(Cn2nnc3c(=O)[nH]c(C4CCCN(C(=O)c5cccs5)C4)nc32)cc1 (stereo not drawn)	?	4.1µM	.	.	.	.
Cc1ccc(C(=O)CSc2nnc(COc3cccc4cccnc34)o2)cc1	?	3.3µM	.	.	.	.
COc1ccc(S(=O)(=O)Nc2ccccc2C(=O)NC(C)C)cc1OC	.	.	.	.	.	.
CCCCn1c(NC(=S)Nc2ccccc2)nc2ccccc21	5.22µM	?	.	.	.	.
CC(/C=C/c1ccc(O)cc1)=N/O	?	?	28	.	.	19
COc1ccc(-c2[nH]ncc2CN2CCC(OCc3ccccn3)CC2)c(F)c1	.	.	.	.	.	.
O=C(NCCCN1CCOCC1)c1sc2ccccc2c1Cl	.	.	46.5	.	.	39.5
CCOC(=O)Cc1nn(CC)c(=O)c2ccccc12	.	.	.	.	.	.
Fc1ccc(OCc2nc(-c3ccncc3)n[nH]2)cc1	.	.	.	.	.	.
CCN(C(=O)c1cc2c(=O)n3ccccc3nc2n1CCCOC)C1CCCCC1	11.7µM	14.7µM	.	.	.	.
CCOC(=O)C1CCN(CC(=O)N(CC(C)C)c2c(N)n(CC(C)C)c(=O)[nH]c2=O)CC1	.	.	.	.	/	.
Cc1cc2ccccc2c(=O)n1CC(=O)NCC(=O)N1CCCC1	.	12µM	.	.	.	.
COc1cccc2cc(/C(=N/O)c3ccccc3)oc12	.	.	.	.	.	26
S=C(Nc1ccccc1Cl)N(Cc1ccccc1)Cc1ccccn1	?	1.04µM	.	.	/	.
COc1ccc(-c2csc(Nc3ncccc3C)n2)cc1	.	.	.	.	.	.

Assay outcomes (PubChem)
